The nature of experiment [1]: Drug repurposing screens with cells derived from glioblastoma tumor samples (AID 1345199). Also: nearly all actives have a fitted effect of over 40% in size. The note with it: GBM patient neurospheres viability, ATP luminescence, 48 h. In a few lines:
(§1)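 Four patient lines of CD133+ GBM neurospheres were screened at several concentrations; hits were retested in those lines plus three slower-growing GBM lines, using 48-hour treatment and ATP-based viability.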

Experiment [2] relates to astro (control astrocytes). The description is as above. The following applies: viability, ATP luminescence, 48 h; series mostly up to 45.9 µM. In outline: as §1
The mark [3] stands for this setting: at 20 µM (top of the series), tumour line C.
[4] abbreviates: at 21.2 µM (top of the series), tumour line B.
The mark [5] stands for this setting: at 21.2 µM (top of the series), tumour line D.
Setting [6] is: at 21.3 µM (top of the series), tumour line A.
Where [7] appears, read: at 45.9 µM (top of the series), tumour line B.
The mark [8] stands for this setting: at 45.9 µM (top of the series), tumour line D.
The mark [9] stands for this setting: at 46 µM (top of the series), tumour line A.
[10] abbreviates: at 46.1 µM (top of the series), tumour line C.

Inconclusive results are not listed. Values without a mark were called inactive. Activity calls are given as the source filed them. Calls follow the shape of the dose curve; as a rule, active = well fitted inhibition curve with a large enough effect; inconclusive = small, poorly fitted or top-dose-only effect; inactive = flat fitted curve, though single readings scatter.
% is scaled to controls: 0 for no effect and ±100 for the full control effect; potency is read from the fitted curve at half-maximal effect.

For `O=C1NCCN1c1ncc([N+](=O)[O-])s1`, the activity, negative = cell killing in experiment [1] (setting [3]) is -26.4%; in experiment [1] (setting [4]) it was -0.147%; in experiment [1] (setting [5]) it was -24%; in experiment [1] (setting [6]) it was -10.3%. Also, in experiment [2], the Potency result was “inactive”.

For the molecule `O=C(O)[C@@H]1C[C@H](CP(=O)(O)O)CCN1`, the activity, negative = cell killing is -4.93% in experiment [1] (setting [7]), -11.9% in experiment [1] (setting [8]), -21.2% in experiment [1] (setting [9]) and -14% in experiment [1] (setting [10]). Also, the Potency result in experiment [2] was “inactive”.

For `CCC(Oc1ccccc1)C(=O)N[C@@H]1C(=O)N2[C@@H]1SC(C)(C)[C@@H]2C(=O)O` (some centres not stated), the activity, negative = cell killing in experiment [1] (setting [7]) is -4.6%; in experiment [1] (setting [8]) it was -5.25%; in experiment [1] (setting [9]), -9.92%; in experiment [1] (setting [10]) it was -0.932%. Also, the Potency entry in experiment [2] is “inactive”.

On to `O=C(O)[C@H]1CN(C/C=C/P(=O)(O)O)CCN1`, for which the activity, negative = cell killing was -1.77% in experiment [1] (setting [7]), 1.08% in experiment [1] (setting [8]), -25.5% in experiment [1] (setting [9]) and -5.57% in experiment [1] (setting [10]). Besides, the Potency entry in experiment [2] is “inactive”.

Take `O=P(O)(O)OC[C@H](O)CO`: the activity, negative = cell killing was -8.89% in experiment [1] (setting [7]), -11.2% in experiment [1] (setting [8]), -27.1% in experiment [1] (setting [9]) and 21.9% in experiment [1] (setting [10]). In addition, in experiment [2], the Potency result is “inactive”.

Take `CC(C)=CCC/C(C)=C/CC/C(C)=C/CC/C=C(\C)CC/C=C(\C)CCC=C(C)C`: the activity, negative = cell killing in experiment [1] (setting [7]) was 2.98%; in experiment [1] (setting [8]) it was -28.8%; in experiment [1] (setting [9]) it was -32.1%; in experiment [1] (setting [10]), -15.4%. Further, the Potency entry in experiment [2] is “inactive”.

For `Nc1nc2c(c(=O)[nH]1)N(C=O)C(CNc1ccc(C(=O)N[C@@H](CCC(=O)O)C(=O)O)cc1)CN2` (some centres not stated), the activity, negative = cell killing in experiment [1] (setting [3]) is -2.81%; in experiment [1] (setting [4]), -5.52%; in experiment [1] (setting [5]), -5.96%; in experiment [1] (setting [6]), -10.3%. The Potency entry in experiment [2] was “inactive”.

For `CC(C)NCC(O)COc1ccccc1-n1cccc1` (configuration not stated), the activity, negative = cell killing in experiment [1] (setting [7]) is -14.4%; in experiment [1] (setting [8]), -7.4%; in experiment [1] (setting [9]), 15.7%. Moreover, the Potency in experiment [1] (tumour line C) was 25.9 µM (active). Besides, in experiment [2], the Potency entry is “inactive”.

`COc1ccc2c(=O)c(C)c(-c3ccccc3)oc2c1CN(C)C`: the activity, negative = cell killing in experiment [1] (setting [7]) was -11.5%; in experiment [1] (setting [8]) it was -20.7%; in experiment [1] (setting [10]), -17.7%. The Potency in experiment [1] (tumour line A) was 20 µM (active). For the same molecule, the Potency entry in experiment [2] was “inactive”.

`Cc1ncc(C[n+]2csc(CCOP(=O)(O)O)c2C)c(N)n1`: the activity, negative = cell killing in experiment [1] (setting [7]) was -1.8%; in experiment [1] (setting [8]), -1.97%; in experiment [1] (setting [9]), -17%; in experiment [1] (setting [10]), -10.8%. Also, the Potency entry in experiment [2] is “inactive”.

For `CO/N=C(\C(=O)N[C@@H]1C(=O)N2C(C(=O)O)=C(CSc3nnnn3C)CS[C@H]12)c1csc(N)n1`, the results for the activity, negative = cell killing in experiment [1] (setting [7]), in experiment [1] (setting [8]) and in experiment [1] (setting [10]) were -10.5%, -9.07% and -27.1%, respectively. Also, in experiment [1] (tumour line A), the Potency is 11.2 µM (active). Further, the Potency result in experiment [2] is “inactive”.

For `Cc1cc(C(=O)NCCc2ccc(S(=O)(=O)NC(=O)NN3CCCCCC3)cc2)no1`, the activity, negative = cell killing in experiment [1] (setting [7]) was -15.9%; in experiment [1] (setting [8]), -13.6%; in experiment [1] (setting [9]), -31.1%; in experiment [1] (setting [10]), -10.9%. Besides, in experiment [2], the Potency result was “inactive”.

Take `CCN(CC)CCOC[C@H]1O[C@@H](O)[C@H](OCCN(CC)CC)[C@@H](O)[C@@H]1O`: the activity, negative = cell killing in experiment [1] (setting [7]) was -9.61%; in experiment [1] (setting [8]), -16.5%; in experiment [1] (setting [9]), -26.4%; in experiment [1] (setting [10]) it was -24.8%. Moreover, the Potency entry in experiment [2] was “inactive”.

With `C[C@@H]1NC(=O)[C@@H](N)CNC(=O)[C@H](C2CCNC(N)=N2)NC(=O)/C(=C/NC(N)=O)NC(=O)[C@H](CNC(=O)C[C@@H](N)CCCN)NC1=O` (some centres not stated), the activity, negative = cell killing is 24.6% in experiment [1] (setting [3]); -11.2% in experiment [1] (setting [4]); -13.8% in experiment [1] (setting [5]); -12.9% in experiment [1] (setting [7]); -1.47% in experiment [1] (setting [8]); -18.8% in experiment [1] (setting [10]). The Potency entry in experiment [2] was “inactive”.

Consider `CCCC(=O)O`, for which the activity, negative = cell killing was -1.41% in experiment [1] (setting [7]), -13.2% in experiment [1] (setting [8]), -10.6% in experiment [1] (setting [9]) and -26.8% in experiment [1] (setting [10]). In addition, the Potency entry in experiment [2] is “inactive”.

On to `Cn1cc(NC(=O)c2cc(NC(=O)c3cc(NC=O)cn3C)cn2C)cc1C(=O)NCCC(=N)N`, for which the activity, negative = cell killing in experiment [1] (setting [7]) was -15.1%; in experiment [1] (setting [8]), -11.2%; in experiment [1] (setting [9]) it was -20.5%; in experiment [1] (setting [10]) it was -26.2%. For the same molecule, the Potency result in experiment [2] was “inactive”.

On to `CC(C)[C@@H](N)C(=O)O`, for which the activity, negative = cell killing in experiment [1] (setting [7]) is -4.72%; in experiment [1] (setting [8]), -10.1%; in experiment [1] (setting [9]), -15.5%; in experiment [1] (setting [10]), -0.187%. Besides, the Potency entry in experiment [2] is “inactive”.

With `CO[C@@]1(NC(=O)C2SC(=C(C(N)=O)C(=O)O)S2)C(=O)N2C(C(=O)O)=C(CSc3nnnn3C)CS[C@@H]21` (some centres not stated), the activity, negative = cell killing in experiment [1] (setting [3]) is -19.2%; in experiment [1] (setting [4]), -15.8%; in experiment [1] (setting [5]) it was -10.4%; in experiment [1] (setting [6]), -12.5%. Further, the Potency result in experiment [2] was “inactive”.

On to `O=[n+]1ccn([O-])c2ccccc21`, for which the activity, negative = cell killing in experiment [1] (setting [7]) is -6.39%; in experiment [1] (setting [8]), -13.6%; in experiment [1] (setting [9]), -22.5%; in experiment [1] (setting [10]), -17%. In addition, the Potency result in experiment [2] was “inactive”.

In the case of `NCC(O)CC(=O)O` (configuration not stated), the activity, negative = cell killing in experiment [1] (setting [7]) is -5.1%; in experiment [1] (setting [8]), -3.38%; in experiment [1] (setting [9]), -5.53%; in experiment [1] (setting [10]), 12.2%. Further, in experiment [2], the Potency result was “inactive”.

For the molecule `C=N[C@@H](C(=O)N[C@@H]1C(=O)N2[C@@H]1SC(C)(C)[C@@H]2C(=O)O)c1ccccc1`, the activity, negative = cell killing is -11% in experiment [1] (setting [7]), -11.4% in experiment [1] (setting [8]), -8.19% in experiment [1] (setting [9]) and -15.6% in experiment [1] (setting [10]). In experiment [2], the Potency entry was “inactive”.

With `CN1C(=O)OC(C)(C)C1=O`, the activity, negative = cell killing in experiment [1] (setting [3]) is -9%; in experiment [1] (setting [4]), 0.292%; in experiment [1] (setting [5]) it was -3.8%; in experiment [1] (setting [6]) it was -18.7%. Also, in experiment [2], the Potency result is “inactive”.

Values taken from PubChem BioAssay (NCATS).
